# Test results published in PubChem BioAssay (NCI).
# Values joined by “and” are separate entries in the source; they are usually repeats but may differ in a detail not shown here. Equal values may be shown once. Compounds without any hit were thinned out: in the full panel of roughly 83,000, 20% have a hit.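 Assay: single dose, 48 h. Readout: percent growth (0 = no net growth; negative = cell death). Active: <10.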 Active and inactive are the calls of the source.
# System: HL-60(TB) leukemia
# Assay: NCI-60 one-dose screen, 48 h (100 = growth as untreated, 0 = no growth, -100 = all killed)
# Conditions: 10 µM unless noted
row,SMILES,growth
1,O=C(Nc1cccc(Cl)c1)c1cc(Cl)ccc1O,-32.4% (active)
2,C=C(C)[C@@H]1CC[C@@]2(C(=O)O)CC[C@]3(C)C(CCC4[C@@]5(C)CCC(OS(=O)(=O)c6ccccc6)C(C)(C)C5CC[C@]43C)C12 (stereo not given in full),21.4% (inactive)
3,O=[N+]([O-])c1ccc(N2CCN(Cc3ccccc3)CC2)c2c1no[n+]2[O-],-33.2% (active)
4,c1ccc(C(NC2CC3CCC2C3)c2ccccc2)cc1 (stereo not given),100% (inactive)
5,O=C(c1ccccc1)C1CCC1,88.2% (inactive)
6,COc1cc(CN(CCC(O)N2CCCC2=O)Cc2ccc3c(c2)OCO3)cc(OC)c1OC (stereo not given),90.6% (inactive)
7,CC(C)OC1OC(OC(C)C)C(OC(C)C)OC1OC(C)C (stereo not given),87.2% (inactive)
8,CCN(CC)CCNc1cc(-c2cccc(OC(F)(F)F)c2)nc2ccc(N3CCCC3)cc12,-55.4% (active) and -26.1% (active) and 12.6% (inactive)
9,Fc1cc2c(cc1Cl)N(c1ncnc3ccc(-c4cnc5[nH]ncc5c4)cc13)CC2,66.5% (inactive)
10,CC(NC(N)=S)c1ccccc1 (stereo not given),96.7% (inactive)
11,O=C(Cc1ccccc1)NC(c1ccc(Cl)cc1)c1c(O)ccc2ccccc12 (stereo not given),7.2% (active)
12,COc1ccc(-c2nc3c(c(-c4ccccc4)nn3-c3ccccc3)c(-c3ccc(N4CCOCC4)cc3)c2C#N)cc1,101% (inactive)
13,CC1(C)c2[nH]c3ccccc3c2C[C@]2(C)[C@H]3CC=C4[C@@H]5C[C@@](C)(C(N)=O)CC[C@]5(C)CC[C@@]4(C)[C@]3(C)CC[C@@H]12,55.8% (inactive)
14,Nc1ccc(S(=O)(=O)c2ccc(N)cc2)cc1,67.4% (inactive)
15,COc1ccc(-c2nnc(COc3ccc(NC(=O)Nc4ccc(Cl)c(C(F)(F)F)c4)cc3F)o2)cc1,-18.5% (active)
16,O=C1CCC(NC(=S)Nc2ccccc2)N1 (stereo not given),99.2% (inactive)
17,CCOc1nc(-c2ccccc2)cc2c(O)c(C(=O)N/N=C/c3ccccc3)[nH]c(=O)c12,101% (inactive)
18,O=c1oc2ccc(Cl)cc2c(=O)n1-c1cc(C(F)(F)F)cc(C(F)(F)F)c1,-20.6% (active)
19,CC(=O)O[C@H]1CC[C@]2(C)C3=C(C(=O)C[C@H]2C1(C)C)[C@]1(C)CC[C@H]([C@H](C)CCC(=O)O)[C@@]1(C)CC3=O,108% (inactive)
20,CCn1c(=S)sc2c(Nc3ccc(F)cc3)nc(-c3cccnc3)nc21,81.7% (inactive)

row,SMILES,growth
1,O=C(Cc1ccccn1)C(F)(F)C(F)(F)C(F)(F)F,105% (inactive)
2,C#CC[C@@H]1C[C@]2(C)[C@H]3CC[C@@H]4[C@H]5C(C(=C)C)CC[C@]5(C(=O)NCCCN5CCN(CCCN)CC5)CC[C@@]4(C)[C@]3(C)CC[C@H]2C(C)(C)[C@H]1OC(C)=O (stereo not given in full),-51.6% (active)
3,Cn1ccc(Cc2cnc(N)s2)n1,94.2% (inactive)
4,CC(C)Oc1ccc2cc(-c3nn(CC4CCNCC4)c4ncnc(N)c34)ccc2c1,63.8% (inactive) and -56.6% (active)
5,COc1ccc(Nc2ncccc2C(=O)NCc2cn(Cc3cccc(Oc4ccccc4)c3)nn2)c(OC)c1,18.9% (inactive)
6,Cc1nc2ncccc2nc1Nc1ccc(S(=O)(=O)Nc2ccccn2)cc1,100% (inactive)
7,Nc1ccc2c(c1)Cc1cc(N)c(Br)cc1-2,86.4% (inactive)
8,Nc1cc2c(cc1N)-c1ccccc1C2,7.76% (active) and 64.3% (inactive)
9,O=C(Nc1cccc(C(F)(F)F)c1)Nc1cccc(C(F)(F)F)c1,-27.8% (active)
10,COc1ccc(/C=C/C(=O)c2cccc(OCCCCOc3cccc(C(=O)/C=C/c4ccc(OC)c(OC)c4)c3)c2)cc1OC,68.6% (inactive)
11,O=[N+]([O-])c1ccc(N/N=C\c2cc(Br)ccc2O)nc1,11.7% (inactive) and -8.74% (active)
12,C(#CCN1CCOCC1)CCCN1CCOCC1,93% (inactive) and 127% (inactive)
13,COC(=O)[C@]12CC[C@@H](C(/C=C/c3cccnc3)=N/O)[C@@H]1[C@H]1CC[C@@H]3[C@@]4(C)CC(=C/c5cccnc5)/C(=N/O)C(C)(C)[C@@H]4CC[C@@]3(C)[C@]1(C)CC2,2.86% (active)
14,CCOc1ccc(Nc2c3ccccc3nc3ccccc23)cc1,90.2% (inactive) and 8.63% (active) and 8.99% (active)
15,COc1ccc(/C=C2\COc3ccc(O)cc3C2=O)c(OC)c1OC,12.7% (inactive)
16,C=C(C)[C@@H]1CCC=C2CC[C@]3(C)[C@H](CC[C@@H]4[C@@]5(C)CCCNC(C)(C)[C@@H]5CC[C@]43C)[C@H]21,27.7% (inactive)
17,COc1cc(-c2cc(-c3nc4ccccc4[nH]3)[nH]n2)cc(OC)c1OC,-22.9% (active)
18,COC(=O)/C=C/c1cc(OC)c2c(c1)[C@@H](C(=O)OC)[C@H](c1ccc(OC)c(OC)c1)O2,-13.3% (active)
19,O=C(N/N=C/c1ccccc1O)c1ccncc1,29.8% (inactive)
20,O=C(C(=O)N1CCOCC1)c1cn(CCCn2cc(C(=O)C(=O)N3CCOCC3)c3ccccc32)c2ccccc12,91.9% (inactive)
